The source of these data is PubChem BioAssay (EPA / NIEHS).

Inconclusive results are not listed. The source made the active and inactive calls. Rule for the calls: active = hit-call score of the fitted dose curve at least 0.9, where 1 is the maximum; inconclusive = response in the unintended direction; inactive = score below 0.9.

human Dopamine Transporter (DAT), SLC6A3 (gene 6531), sequence (Q01959 whole entry, looked up): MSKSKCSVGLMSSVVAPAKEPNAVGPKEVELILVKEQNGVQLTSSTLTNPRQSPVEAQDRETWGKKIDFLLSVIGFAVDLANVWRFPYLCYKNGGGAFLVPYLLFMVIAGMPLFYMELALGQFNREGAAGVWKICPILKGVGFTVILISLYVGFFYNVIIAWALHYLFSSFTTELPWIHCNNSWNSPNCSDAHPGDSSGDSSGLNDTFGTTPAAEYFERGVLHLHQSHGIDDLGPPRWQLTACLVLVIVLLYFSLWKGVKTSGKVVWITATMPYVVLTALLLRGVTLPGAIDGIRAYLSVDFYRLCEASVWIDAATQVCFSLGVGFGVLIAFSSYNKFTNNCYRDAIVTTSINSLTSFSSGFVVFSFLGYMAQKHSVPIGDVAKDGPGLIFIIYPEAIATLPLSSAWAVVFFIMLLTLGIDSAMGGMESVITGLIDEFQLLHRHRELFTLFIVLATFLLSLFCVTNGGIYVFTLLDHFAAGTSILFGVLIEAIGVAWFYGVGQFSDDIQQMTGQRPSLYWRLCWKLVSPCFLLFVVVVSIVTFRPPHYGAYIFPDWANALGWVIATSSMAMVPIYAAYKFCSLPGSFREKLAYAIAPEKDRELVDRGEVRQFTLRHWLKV

The assay concerns the target human Dopamine Transporter (DAT), SLC6A3 (gene 6531) (UniProt Q01959). The assay can be described thus: NVS_TR_hDAT: NovaScreen (NVS) Transporter Assay for human Dopamine Transporter (DAT) (AID 2283374). The method, then:
NVS_TR_hDAT is a biochemical, single-readout assay that uses extracted gene-proteins in a cell-free assay. Measurements were taken 1 hour after chemical dosing in a 96-well plate.NVS_TR_hDAT is one of one assay component(s) measured or calculated from the NVS_TR_hDAT assay. It is designed to make measurements of radioligand binding, a form of binding reporter, as detected with scintillation counting signals by Filter-based radiodetection technology.Data from the assay component NVS_TR_hDAT was analyzed into 1 assay endpoint. This assay endpoint, NVS_TR_hDAT, was analyzed in the positive analysis fitting direction relative to DMSO as the negative control and baseline of activity. Using a type of binding reporter, loss-of-signal activity can be used to understand changes in the binding as they relate to the gene SLC6A3. Furthermore, this assay endpoint can be referred to as a primary readout, because the performed assay has only produced 1 assay endpoint. To generalize the intended target to other relatable targets, this assay endpoint is annotated to the transporter intended target family, where the subfamily is neurotransmitter transporter.
Binding assays used specific radioligands (tritiated, iodinated) with non-radioactive competitive displacement ligands in agonist or antagonist protocols (as indicated) and various reference compounds and inhibitors to titrate specific binding to receptors and transporters. Most enzyme assays (CYPs, kinases, phosphatases, proteases, HDACs) used recombinant protein and specific substrates (fluorescence mostly, some colorimetric and radioactive) and inhibitors, followed by a biochemical separation of substrate and product. All assays for the biochemical HTS were initially run in duplicate at a single concentration (10 uM for CYP450 assays and 25 uM for all others). […] Each assay was run with positive and negative controls, and concurrent controls on every plate. The follow-up (secondary) screen tested active chemical-pairs in concentration series, as well as a few additional assays not tested in the primary screen, some selected negative inactives, and several cases re-run in the concentration series for confirmatory purposes.
With `CCCCC(C#N)(Cn1cncn1)c1ccc(Cl)cc1` (stereo not drawn), the half-maximal activity concentration (AC50) is 7.18 µM (active).

As for `CCOP(=O)(OCC)Oc1nc(Cl)c(Cl)cc1Cl`, the molecule was called inactive.

As for `CSC(=O)c1c(C(F)F)nc(C(F)(F)F)c(C(=O)SC)c1CC(C)C`, the outcome was inactive.

On to `CC1(C)C(C=C(Cl)Cl)C1C(=O)OC(C#N)c1cccc(Oc2ccccc2)c1` (stereo not drawn), for which the AC50 is 6.48 µM (active).

As for `CC1(C)CON(Cc2ccccc2Cl)C1=O`, the AC50 was 6.47 µM (active).

On to `OC(c1ccc(Cl)cc1)(c1ccc(Cl)cc1)C(Cl)(Cl)Cl`, for which the AC50 was 8.54 µM (active).

For the molecule `CCCCC(O)(Cn1cncn1)c1ccc(Cl)cc1Cl` (stereo not drawn), the AC50 is 2.25 µM (active).

`CC1(C)C(C(=O)OC(C#N)c2cccc(Oc3ccccc3)c2)C1(C)C` (stereo not drawn): the AC50 was 9.99 µM (active).

With `CCOc1cc(C(C)(C)C)ccc1C1COC(c2c(F)cccc2F)=N1` (stereo not drawn), the call was inactive.

As to `C=C(C)CN(CC)c1c([N+](=O)[O-])cc(C(F)(F)F)cc1[N+](=O)[O-]`, the AC50 is 7.64 µM (active).

For the molecule `CC1(C)CCC(=Cc2ccc(Cl)cc2)C1(O)Cn1cncn1` (stereo not drawn), the AC50 was 0.545 µM (active).

In the case of `CCN(CC)C(=O)C(C)Oc1cccc2ccccc12` (stereo not drawn), the AC50 is 10.4 µM (active).

For the molecule `COC(=O)N(C(=O)N1CO[C@@]2(C(=O)OC)Cc3cc(Cl)ccc3C2=N1)c1ccc(OC(F)(F)F)cc1`, the molecule was called inactive.

Take `Cc1cc(C)nc(Nc2ccccc2)n1`: the half-maximal activity concentration (AC50) was 25 µM (active).

For `CC(C)(C)C(=O)C(Oc1ccc(Cl)cc1)n1cncn1` (stereo not drawn), the AC50 is 0.238 µM (active).

With `COP(=S)(OC)Oc1ccc([N+](=O)[O-])c(C)c1`, the AC50 is 4.96 µM (active).

Turning to `CC(C)=CC1C(C(=O)OCc2coc(Cc3ccccc3)c2)C1(C)C` (stereo not drawn), the half-maximal activity concentration (AC50) is 25 µM (active).

`CCOC(=O)C(C)OC(=O)c1cc(Oc2ccc(C(F)(F)F)cc2Cl)ccc1[N+](=O)[O-]` (stereo not drawn): the AC50 was 7.94 µM (active).

For orientation: AC50 means the concentration at which the activity in the assay is half-maximal.
